Source: PubChem BioAssay (National Center for Advancing Translational Sciences (NCATS))
Shown are actives, neighbours in structure and some others; about 9% of the full set was active somewhere.
JMJD2A Tudor inh – blocks the human JMJD2A Tudor domain | hit rate 4.4% among 390,000 | Potency, µM (highest dose often 114 µM), without a hit: at the top dose activity change, negative = inhibition, most hits filed as inhibitors | AlphaScreen JMJD2A-Tudor / H3K4me3 peptide binding | AID 504339 | O75164; note: % is set by controls: 0 for no effect and ±100 for the full control effect; nearly all actives have a fitted effect of over 50% in size
PLK1 PBD inh – blocks phosphopeptide binding to human PLK1 polo-box domain; Potency, µM, without a hit: max response, negative = inhibition, hits mostly inhibitors; Plk1 PBD binding of FITC phosphopeptide, fluorescence polarization; hit rate 2.8% among 360,000; AID 720504; note: series mostly up to about 57 µM; % is set by controls: 0 for no effect and ±100 for the full control effect; nearly all actives have a fitted effect of over 65% in size
BAZ2B inh – blocks human BAZ2B; Q9UIF8; AlphaScreen BAZ2B-H3K14Ac peptide displacement; Potency, µM (highest dose often 114 µM), inactives show top-dose activity change, negative = inhibition, usual class: inhibitors; hit rate 4.4% among 360,000; note: % is set by controls: 0 for no effect and ±100 for the full control effect; nearly all actives have a fitted effect of over 60% in size
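BAZ2B 50 nM plus b-H3(5-23)K14Ac 50 nM, PBS pH 7.4/0.01% Tween-20, 30 min RT; compound added (max 110 uM), 30 min RT; streptavidin donor/Ni-chelate acceptor beads 10 ug/mL final, 20 min dark; AlphaScreen read.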
G9a block – G9a (human) methyltransferase inhibition; Q96KQ7; G9a H3K9 monomethylation, AlphaScreen, 2 h; Potency, µM (titrated, usually from 102 µM), inactives show at the top dose activity, negative = inhibition, actives largely listed as inhibitors; hit rate 8.8% among 350,000; AID 504332; note: % is set by controls: 0 for no effect and ±100 for the full control effect; nearly all actives have a fitted effect of over 75% in size
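G9a (20 nM) was preincubated 15 min with compound, then reacted 2 h at room temperature with 500 nM biotin-H3K9 peptide and 20 µM SAM. Monomethyl-H3K9 detected by AlphaScreen using anti-H3K9me1 antibody.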
HP1b chromo inh – inhibitors of HP1-beta chromodomain binding to methylated histone tails. P83916. hit rate 0.56% among 390,000. Potency, µM (titrated, usually from 114 µM), without a hit: at the top dose activity change, negative = inhibition, hits mostly inhibitors. AlphaScreen HP1-beta / biotin-H3K9me3 peptide binding; note: nearly all actives have a fitted effect of over 70% in size
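AlphaScreen: HP1-beta (50 nM) preformed 30 min with biotin-H3(1-18)K9me3 peptide (50 nM) in PBS pH 7.4, 0.01% Tween-20. Compound added for 30 min at RT, then streptavidin donor/nickel chelate acceptor beads (10 ug/mL) for 30 min.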
ALOX12 inh – ALOX12 (human) lipoxygenase inhibition | P18054 | purified 12hLO, xylenol orange hydroperoxide absorbance | Potency, µM (titrated, usually from 108 µM), for the others: top-dose activity change, negative = inhibition, hits mostly inhibitors | AID 1671190 | hit rate 1.1% among 580,000; note: % is set by controls: 0 for no effect and ±100 for the full control effect
Target sequence (P18054 whole entry, looked up): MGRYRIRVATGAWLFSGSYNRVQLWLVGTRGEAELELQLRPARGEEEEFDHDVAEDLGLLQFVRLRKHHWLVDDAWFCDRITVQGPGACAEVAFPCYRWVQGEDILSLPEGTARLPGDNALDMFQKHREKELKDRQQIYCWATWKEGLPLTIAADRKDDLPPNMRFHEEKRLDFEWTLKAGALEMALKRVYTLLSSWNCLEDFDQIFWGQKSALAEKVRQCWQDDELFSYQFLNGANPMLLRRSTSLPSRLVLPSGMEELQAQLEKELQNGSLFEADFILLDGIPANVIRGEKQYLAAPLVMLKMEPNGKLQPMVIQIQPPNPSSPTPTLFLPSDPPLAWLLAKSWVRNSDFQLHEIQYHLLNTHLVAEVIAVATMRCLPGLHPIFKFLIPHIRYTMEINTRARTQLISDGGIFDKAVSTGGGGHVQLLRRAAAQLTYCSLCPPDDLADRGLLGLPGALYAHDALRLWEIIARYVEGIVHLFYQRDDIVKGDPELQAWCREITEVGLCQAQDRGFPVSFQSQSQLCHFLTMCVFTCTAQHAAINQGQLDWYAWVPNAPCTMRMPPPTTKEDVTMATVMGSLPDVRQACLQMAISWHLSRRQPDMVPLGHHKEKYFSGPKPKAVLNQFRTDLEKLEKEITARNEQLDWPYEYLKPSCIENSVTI
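Purified human 12hLO (150 nM final) in 25 mM Hepes, 0.01% Triton X-100, pH 7.0 was preincubated 15 min at room temperature with compound. Then 40 uM arachidonic acid was added, 30 min. Hydroperoxide was read by Fe-XO absorbance ratio 573/405 nm.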
Active calls of the source: *; ? = inconclusive; nt = not tested or not shown; [ ] = remark or other dose. Calls come from the whole dose curve; as a rule, active = well fitted curve in the direction sought with a large enough effect; inconclusive = small, poorly fitted or top-dose-only effect, or another doubt; inactive = no such curve, though single readings can be large; an effect the other way counts as inactive or inconclusive. Potency is the fitted concentration of half-maximal effect.

SMILES | JMJD2A Tudor inh | PLK1 PBD inh | BAZ2B inh | G9a block | HP1b chromo inh | ALOX12 inh
O=C(CN1CCN(C2CCCCC2)CC1)c1ccc2cc[nH]c2c1 | -35% | -13% | -26% | 28µM* | 21% | -6%[57.4 µM]
Cc1ccc2nc(CCl)[n+]([O-])c(-c3ccccc3)c2c1 | 18µM* | 3.4µM* | -32% | ? | 9% | ?
COc1cc2c(cc1OC)[C@@H]1O[C@](CCCCN3C(=O)c4ccccc4C3=O)(C2)Oc2cc(C)n(-c3ccccc3)c(=O)c21 | nt | nt | 9%[22.9 µM] | nt | nt | nt
COc1ccc(-c2cnc(N)nc2-c2ccc(OCc3ccc(F)cc3)cc2O)cc1OC | nt | nt | nt | nt | nt | -42%
CC(C)(C)N=C1NN=C(c2cc3ccccc3o2)CS1 | -34% | -4% | ? | 40µM* | -26% | -27%
Oc1ccc(N=Nc2ccc3c(c2)OCCO3)c(O)c1 | 40µM* | -4% | ? | ? | -35% | -7%
Nn1c(-c2ccccc2)nc2cc(Cl)ccc2c1=O | -23% | -17% | 4% | 45µM* | 46% | 8%
CCN(CC)C(=O)CSc1nnc(-c2ccco2)n1Cc1ccco1 | -19% | -4% | -10% | 40µM* | 24% | -12%
COc1cccc(C(=O)NCCS(=O)(=O)NCc2ccc3c(c2)OCO3)c1 | -23% | -9% | 0% | 40µM* | -5% | 10%
CN(C)C(=S)c1ccccc1 | ? | 21µM* | -11% | 10µM* | ? | ?
COCC(C)NCc1cccc(OC)c1OC (stereo not given) | 1.8µM* | -2% | ? | 18µM* | ? | ?
CCOC(=O)c1c(C)[nH]c(N=Nc2ccc(C)cc2)c1C | 40µM* | -5% | 45µM* | ? | ? | 2%
Cc1cc(C(=O)COC(=O)Cc2n[nH]c(=O)c3ccccc23)c(C)n1-c1ccc2c(c1)OCCO2 | -31% | 3% | -11% | 50µM* | 4% | -16%
O=C(NCc1ccc2c(c1)OCO2)C(=S)N1CCOCC1 | -5% | 1% | 12% | 13% | 19% | -12%
CCOC(=O)N1CCC(NC(=S)Nc2ccc3nc(N4CCN(CC)CC4)cc(C)c3c2)CC1 | -18%[11.4 µM] | -22% | ? | 25µM* | 16% | -3%
COc1ccccc1/C=C1/C(=O)N(c2ccccc2)N=C1C | ? | 2.7µM* | ? | ? | -19%[57 µM] | ?
CCOc1ccccc1NC=C1C(=O)OC(C)(C)OC1=O | -8% | -6% | -3% | 13%[59 µM] | 22% | -8%
O=C(c1nc2ccc(Cl)cn2c1CN1CCC(CO)CC1)N1CCc2ccccc2C1 | -10% | -1% | 3% | 93% | 37% | -19%
O=C(Nc1ccc(N2CCOCC2)cc1N1CCOCC1)c1ccc([N+](=O)[O-])cc1 | -11% | -3% | 2% | -1% | 24% | 4%
Cc1ccc(SCC(=O)Nc2ccc(N3CCOCC3)cc2)cc1 | -7% | -12% | -20% | -27% | 13% | ?
Cc1ccccc1C(=O)NC1CCCCCCC1 | -7% | -4% | -3% | nt | 42% | 0%
C=CCCC(=O)Nc1nc(C)c(-c2csc(Nc3ccccc3OC)n2)s1 | ? | -6% | ? | 25µM* | -9% | -25%
O=C(Nc1cccnc1)c1ccc(N2CCOCC2)c([N+](=O)[O-])c1 | -20% | -13% | -33% | 12%[59 µM] | 34% | ?
COc1ccc(-n2c(CCc3ccccc3)nnc2SCC(=O)c2ccccc2)cc1 | -35% | -3% | -37% | 8.9µM* | 0% | -14%
Cc1ccc(/C=C2\SC(=S)N(CCCC(=O)Nc3ccccc3C(=O)O)C2=O)cc1 | ? | 19µM* | -33% | 94% | ? | ?
SMILES | JMJD2A Tudor inh | PLK1 PBD inh | BAZ2B inh | G9a block | HP1b chromo inh | ALOX12 inh
N#Cc1c(=O)c2nc(NCc3ccccc3)ncc2n2ccccc12 | 50µM* | -2% | ? | -21%[12.7 µM] | 43% | -14%
O=C(c1ccc(N2CC3CC(C2)[C@H]2CCCC(=O)N2C3)nc1)N1CC=C(c2ccccc2)CC1 (stereo not given in full) | nt | nt | nt | nt | nt | 22%
COc1ccc(C(CC(=O)Nc2ccc(OC)c(OC)c2)N2Cc3ccccc3C2=O)cc1 (stereo not given) | -27% | nt | 79µM* | -26%[59 µM] | 12% | -3%
O=C(CSc1ccc(Cl)cc1)NC(=O)NC1CCCC1 | 13% | -9% | 20% | 8% | 49% | ?
C[C@H](c1ccccc1)N1C[C@@H](COCc2ccccc2)Oc2cccc(Oc3ccccc3)c2S1(=O)=O | nt | nt | nt | nt | nt | 3%
CCC(=O)N1Cc2cc(C(=O)Nc3nccs3)nc(-c3cccc(-c4ccccc4OC)c3)c2[C@H]1CCO | nt | -2% | nt | nt | nt | 16%
COc1cc(OC)c(NC(=O)C(=O)CC(=O)c2ccc(C)cc2C)cc1Cl | -17% | 4% | -28% | 7%[59 µM] | 18% | 0%
CCc1c(C)c2cc(Cl)c(O)c(CN(CC)CC)c2oc1=O | -11% | -9% | 9% | 10%[12.7 µM] | 24% | -4%
CC(C)NC(=O)N1CCC(O)(c2csc(CN3CC[C@@H](O)C3)n2)CC1 | nt | nt | nt | nt | nt | -41%[176 µM]
CC(=O)Nc1ccc(NC(=O)CSc2nccn2Cc2ccccc2)cc1 | -19% | -4% | -7% | -5% | 52% | 0%
CC(=O)Nc1c(C(=O)N2CCN(c3ccccn3)CC2)cnn1-c1ccc(C)cc1 | 3% | -2% | 3% | 4% | 37% | 1%
COc1ccc(Nc2cc(C)nc3nc(-c4ccccc4C)nn23)c(OC)c1 | nt | nt | nt | nt | nt | 35%
O=c1nc2ccccc2c(NS(=O)(=O)c2ccc(Cl)cc2)n1-c1ccccc1 | 56µM* | ? | -1% | 4%[12.7 µM] | -15% | 130%[57.4 µM]
CN(C(=S)NC(=O)c1ccc(Cl)cc1)C1CCCCC1 | -33% | 21µM* | 45µM* | 8.9µM* | -22% | 464%
COc1cc(Nc2ccn3nc(-c4ccccc4Cl)cc3n2)cc(OC)c1OC | nt | -16% | nt | nt | nt | -4%
CC1CC(Nc2ccccc2)c2ccccc2N1C(=O)c1ccco1 (stereo not given) | -13% | -2% | ? | -8% | -5% | ?
CC(C)Nc1nc(-c2cccnc2)nc(-c2ccccc2)c1C#N | 3% | -2% | 5% | ? | 33% | nt
CCSc1nnc(NC(=O)NC(CC)(C(F)(F)F)C(F)(F)F)s1 | -23% | -5% | 7% | ? | 34% | 469%
O=C(/C=C/c1ccccc1)NC(=S)NNS(=O)(=O)c1ccccc1 | -30% | ? | -17% | 12% | ? | ?
CCOc1ccc(N2C(=O)c3cccnc3C2Nc2ccc(F)cc2)cc1 (stereo not given) | -27% | -26% | 36% | 56µM* | 3% | -12%
COc1ccc(-n2c(=O)c3c4c(sc3n(Cc3ccccc3)c2=O)CCC4)c(OC)c1 | -22% | nt | -25% | ? | 17% | -2%
COc1ccc(/C(C)=N/NC(=O)c2ccccc2OCc2ccccc2)c(OC)c1 | 18µM* | 19µM* | -38% | 5% | -21% | 11%
CCOc1ccc(NC(=O)CC2C(=O)N(c3ccc(OC)cc3)C(=O)N2CCc2ccc(OC)c(OC)c2)cc1 (stereo not given) | -3% | 10% | nt | -27% | 28% | 0%
CC(=O)Nc1ccc(NC(=O)COc2cc(C)cc3oc(=O)cc(C)c23)cc1 | 5% | 3% | -2% | 7% | 31% | 6%
O=C(NC(=S)Nc1ccc(CN2CCOCC2)cc1)c1ccc(-c2cccc(Cl)c2)o1 | ? | -4% | ? | ? | -7% | 0%
